Test results: the supplement of paper PMC6555819

How the values were obtained:
Assay in all cases: PBM binding z-score (relative to random genomic background probes); higher = stronger binding; sequences stand for … in GC…GCGATTGACAGCGTAGAATGAAGG
[1] = tested on: RARb homodimer (NR concentration 270 nM)
Procedure, shortened: (§1)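 Random background probes are the reference for binding z-scores. These scores derive from regression-normalized fluorescence on custom Agilent 4×180K protein-binding microarrays incubated 1 h with ligand-free nuclear receptor dimers. Binding was detected with antibodies against each partner (one per run).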

[2] = tested on: RARg:RXRa (NR concentration 270 nM, RXRa partner concentration 90 nM)
Procedure, shortened: as §1

[3] = tested on: RARg homodimer (NR concentration 270 nM)
Procedure, shortened: as §1

[4] = tested on: RXRa DBDmut IVT, anti-RXR (DBD mutation: RXRa K156A/R161A, NR concentration 90 nM)
Procedure, shortened: as §1

[5] = tested on: RXRa homodimer (NR concentration 180 nM)
Procedure, shortened: as §1

[6] = tested on: THRa:RXRa (NR concentration 90 nM, RXRa partner concentration 90 nM)
Procedure, shortened: as §1

[7] = tested on: THRa homodimer (NR concentration 90 nM)
Procedure, shortened: as §1

[8] = tested on: VDR homodimer (NR concentration 270 nM)
Procedure, shortened: as §1

Sequence	PBM binding z-score [1]	PBM binding z-score [2]	PBM binding z-score [3]	PBM binding z-score [4]	PBM binding z-score [5]	PBM binding z-score [6]	PBM binding z-score [7]	PBM binding z-score [8]
ATCTCTAGGTAAAGTCCAGTGAAAGATCGATAGA	0.254	0.207	0.536	0.396	-0.0378	0.245	0.0822	0.0331
TCGAGTAGGTTAGTCGGGGCATACAGCCAACATA	0.452	0.28	0.255	0.235	0.45	1.02	-0.188	-0.0779
ATCGAAACGTCGAAGGTGAGTATACCCACCCGAA	-0.0717	0.382	0.461	-1.07	0.361	0.0237	-0.567	-0.497
TCGAGTGGGTTACCAATGGGGCATTCAGCTTTCT	0.278	0.678	-0.504	-0.00783	0.312	-0.369	-1.25	-1.02
CCGAGAAGGTTATGGGGCATTCAGGCAACGGTGA	1.61	1.84	1.38	0.364	2.23	1.3	0.0713	0.22
AGTCACAGTTCATCTAGGTAACGTAAGATATGCT	1.67	2.47	2.66	3.33	2.05	2.13	0.362	3.1
ATTGAAAGGTCGTGAGGTGAGTATACAGAAAGGC	3.49	4.76	4.06	1.2	5.39	3.77	1.94	1.4
TCGAGTTGGTTACCAATGGGGCATTCAGCTTTCT	-0.231	-0.62	-0.85	0.662	-0.558	-0.69	-1.23	-0.117
GCAGACAGGTGAAACGCAGGAAACTCAGGGTGGC	0.0136	0.246	0.0798	-0.424	0.715	0.142	-0.634	-0.569
TCTTGTAGCTCAAGCAGGTTAAGAAAGCCTGAGT	-0.116	-0.427	-0.42	0.0335	-0.207	0.103	-1.07	-0.763
TCTAGTTGGTCAAAGGTCACTCACTCGAAATGCG	4.78	6.5	6	2.11	7.54	3.86	2.1	3.03
TCATATAGGTAAAAGGTGATAGTCGGTGTGGTAA	1.15	0.851	0.577	1.76	1.86	0.901	0.434	0.283
CCGACTGGGGCAGAAAGGTTACCACACCATCCGG	2.28	1.77	1.41	-0.654	1.84	1.01	-0.368	-0.223
ATCGAAAAGTCGAGGTGAGTATAGAGAAAGGGAA	0.0212	0.371	0.476	-0.67	0.323	1.17	0.201	-0.198
TCTTGTAGATCTAAGGTTAAGAAAGCCGAAGCCT	0.513	0.36	0.019	1.06	1.21	2.16	1.26	-0.0148
CGTCAAAGTTCAAGGTATCGTAACAGAAAGCAGC	3.49	4.96	5.95	4.18	3.95	1.94	-0.0941	3.17
GTACCAAGGTGAATAGGTCCTTGATGAGTAGGCG	0.586	0.974	0.683	-0.522	0.785	1.23	0.287	-0.46
CTAACTAGGTCAAAGGTCAAAGTCGAGCCAACCA	4.93	8.93	7.64	2.72	10.3	4.84	1.59	3.19
CCTACTGGGACAAAAAGGTCATTGATGCCGATAA	4.37	4.68	4.48	1.21	5.22	3.31	0.878	3.69
AGAATGAGGTGATACGTAGATCAGGGAAGAAAGT	0.297	0.451	0.546	-0.351	0.719	1.57	0.357	-0.382
CGAACTAGGTCATCCAGGGCAGTGAATACATTGA	3.48	4.41	5.14	2.14	2.97	3.78	1.25	2.25
TCTCCGAGGACACGAAGGTCAGAGCTTTCCAGAG	3.51	3.46	4.49	0.665	2.02	3.74	2.44	1.76
CCGACTGGGGCCAGGTTACCATAACGCACAGCCA	0.918	0.349	0.638	-0.672	0.426	0.785	0.378	-0.444
TAGCCTAGGTCATGCGGGCCAGTCTAGTGTCGGC	2.8	3.86	4.19	0.255	2.42	2.75	0.583	0.569
AGTCAAAGTTCACTAGGTAATGTAAGATTCAGCT	3.71	4.84	5.6	4.39	3.73	1.91	-0.139	3.81
CCTTTCGGGTCACTCCAGGTTATAGCATCGGAGT	3.43	4.46	4.55	2.36	4.03	5.16	3.18	1.87
ATATGTAGGTTAGCTGGGTTCATTCAGACTAGGC	1.47	1.58	0.836	2.97	2.38	3.54	0.442	6.88
TCATATAGGTGAAGGTGAAAGTCGAACGATATGA	1.3	1.42	1.48	0.518	1.6	0.793	-0.343	-0.0365
